The list is not random: actives were taken first. Their share in the collection is about 7.3%.
NPC1 prom act: qHTS Assay for NPC1 Promoter Activators; Huh7 NPC1 promoter luciferase reporter, 24 h; Potency, µM (series often up to 9.22 µM), inactives show at the highest dose activation, most hits filed as activators; 320,000 tested, 2.4% active; AID 485313, 2010; note: % of control where 0% means no effect; nearly all actives have a fitted effect of over 60% in size
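NPC1 promoter–luciferase Huh7 cells; 24 h compound; luminescence.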
KinaseGlo FLuc: Counterscreen for Luciferase (Kinase-Glo TM) Inhibition; 200,000 tested, 0.28% active; Kinase-Glo luciferase, ATP luminescence, 8 min; Potency, µM (highest dose often 38.3 µM), for inactives: top-dose activity change, negative = inhibition, usual class: inhibitors; AID 1379, 2008; Luciferin 4-monooxygenase (Photuris pensylvanica), Q27757; note: % is set by controls: 0 for no effect and ±100 for the full control effect; nearly all actives have a fitted effect of over 60% in size
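Luminescence was the read-out, taken after 8-minute incubation at ambient temperature. Luciferase turned over luciferin with 10 uM ATP in imidazole pH 7.2 buffer containing KCl, MgCl2, Tween 20 and BSA.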
Rab9 prom act: qHTS Assay for Rab9 Promoter Activators. Potency, µM (series often up to 9.22 µM), without a hit: at the top dose activation, negative = inhibition, usual class: activators. 320,000 tested, 2.8% active. Huh7 Rab9 promoter-luciferase reporter, luminescence, 24 h. AID 485297, 2010; note: % of control where 0% means no effect; nearly all actives have a fitted effect of over 60% in size
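Huh7 cells stably carrying a Rab9 promoter-luciferase reporter, 1500 cells per well in OP-MEM I with 10% FBS, treated with compound 24 hours at 37C. Luciferase activity read by luminescence after 10 minutes with Amplite reagent.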
ELG1 genotox: qHTS screen for small molecules that induce genotoxicity in human embryonic kidney (HEK293T) cells expressing luciferase-tagged ELG1; HEK293T ELG1-luciferase reporter, luminescence, 16 h; Potency, µM (highest dose often 46 µM), for the others: at the highest dose activity change, positive = activation, actives largely listed as activators; 330,000 tested, 1.3% active; AID 504466, 2011; note: % of control where 0% means no effect; nearly all actives have a fitted effect of over 60% in size
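Quantitative HTS format in 1536-well plates. HEK293T ELG1-luciferase reporter cells receive test compound and are incubated 16 hr at 37 °C, 5% CO2; ONE-Glo added, 30 min room temperature, then luminescence read.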
FLuc counter: qHTS profiling assay for firefly luciferase inhibitor/activator using purifed enzyme and Km concentrations of substrates (counterscreen for miR-21 project); Potency, µM (series often up to 57.5 µM), for inactives: at the highest dose activity change, negative = inhibition, most hits filed as inhibitors; purified FLuc, Km substrates, luminescence inhibition; AID 588342, 2011; 360,000 tested, 6.9% active;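 note: plate controls were vehicle for no effect and reference inhibitor for full effect; nearly all actives have a fitted effect of over 55% in size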
Target sequence (P08659 whole entry, looked up): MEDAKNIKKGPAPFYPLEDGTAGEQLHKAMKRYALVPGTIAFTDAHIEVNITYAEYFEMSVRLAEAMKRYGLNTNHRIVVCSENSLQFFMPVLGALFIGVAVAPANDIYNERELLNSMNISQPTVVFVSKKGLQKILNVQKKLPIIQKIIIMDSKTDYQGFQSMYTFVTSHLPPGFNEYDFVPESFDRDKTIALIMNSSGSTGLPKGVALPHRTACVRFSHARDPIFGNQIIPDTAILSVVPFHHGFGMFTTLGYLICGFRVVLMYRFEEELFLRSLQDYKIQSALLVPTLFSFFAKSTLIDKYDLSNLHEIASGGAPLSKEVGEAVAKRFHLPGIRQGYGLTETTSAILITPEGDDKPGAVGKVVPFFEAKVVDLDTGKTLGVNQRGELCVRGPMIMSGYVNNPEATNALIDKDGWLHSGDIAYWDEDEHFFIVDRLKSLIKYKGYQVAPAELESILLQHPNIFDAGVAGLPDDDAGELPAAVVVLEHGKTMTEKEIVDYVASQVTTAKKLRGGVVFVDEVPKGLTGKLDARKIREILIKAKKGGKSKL
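Purified P. pyralis luciferase, 10 nM final, with Km-level 10 uM D-luciferin and 10 uM ATP in 50 mM Tris acetate pH 7.5, 10 mM Mg acetate, 0.01% Tween-20, 0.05% BSA; 6-point qHTS titration about 60 µM downward; luminescence read.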
SMN2 splice up: qHTS Assay for Enhancers of SMN2 Splice Variant Expression; HEK293 SMN2-luciferase splicing reporter, luminescence, 30-36 h; Potency, µM (top dose mostly 46.1 µM), for the others: at the top dose activity change, positive = activation, actives largely listed as activators; 210,000 tested, 2.8% active; AID 1458, 2008; note: % of control where 0% means no effect; nearly all actives have a fitted effect of over 55% in size
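HEK293 cells carry an SMN2 […]–luciferase reporter in which exon 7 inclusion puts luciferase in frame. Cells were plated 10-12 h before compound addition, then incubated 30-36 h at 37C. ONE-Glo luminescence was read; sodium butyrate at 4.5 mM final served as control.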
Starred values were filed as active, the others as inactive; ? = inconclusive; . = not tested or not shown; [ ] = another dose, or the depositor's remark. Calls come from the whole dose curve; as a rule, active = well fitted curve in the direction sought with a large enough effect; inconclusive = small, poorly fitted or top-dose-only effect, or another doubt; inactive = no such curve, though single readings can be large; an effect the other way counts as inactive or inconclusive. Potency is the fitted concentration of half-maximal effect.

SMILES	NPC1 prom act	KinaseGlo FLuc	Rab9 prom act	ELG1 genotox	FLuc counter	SMN2 splice up
Nc1nn(-c2cccc(F)n2)cc1-c1ccc(Cl)cc1	2.5µM*	-7%	0.45µM*	1.2µM*	0.95µM*	18µM*
CC(C)c1ccc(/C=C2\SC(=S)N(CCC(=O)N3CCCCC3CCO)C2=O)cc1 (configuration not stated)	-24%	.	-31%	-14%	3.4µM*	.
Cn1c(=O)n(C)c2cc(N3CCOCC3)c(NC(=O)c3ccc(Cl)cc3)cc21	.	.	.	.	-1%	-3%
Cc1ccc(-c2cc(C(=O)N3CCOCC3)c3ccccc3n2)o1	.	.	.	8%	.	.
CCOc1ccc(C(=O)N2CCCC2)cc1	-2%	0%	1%	3%	0%	7%
COc1cc(C(=O)N/N=C(\C)c2ccccn2)cc(OC)c1OC	-3%	.	4%	6%	7%	.
CC(C)(C)C(=O)Nc1ccccc1C(=O)OCC(=O)c1ccc2c(c1)OCCO2	-3%	-1%	3%	-1%	6.7µM*	-29%
O=S1(=O)N=C(Nc2ccc(N3CCOCC3)c(Cl)c2)c2ccccc21	?	2%	3.5µM*	?	5.4µM*	13µM*
CCOc1ccc(OCc2cccc(C(=O)O)c2)cc1	-22%	11µM*	-25%	-29%	0.017µM*	0.032µM*
c1ccc(-c2nc3c4ccccc4ccn3c2CN2CCOCC2)cc1	-3%	.	12%	?	4.8µM*	.
Cc1ccc(NC(=O)c2oc3ccc4c(c3c2C)C(=O)CC(C)(C)O4)c(C)c1	.	.	.	.	4.3µM*	.
Cc1cc(C)c(C(=O)COC(=O)c2nn(C)c(=O)c3ccccc23)cc1C	-3%	.	-5%	1%	11µM*	.
Cc1ccc(C(=O)NCC(c2ccc3c(c2)OCO3)N2CCN(c3ccc(F)cc3)CC2)cc1 (configuration not stated)	.	.	.	.	-3%	.
C=CC1=C(C)/C(=C/c2[nH]c(Cc3[nH]c(/C=C4\NC(=O)C(C)=C4C=C)c(C)c3CCC(=O)O)c(CCC(=O)O)c2C)NC1=O	.	-10%	.	.	.	-9%
O=C(NCc1cccs1)C1CCN(C(=O)N2CCOc3ccc(Cl)cc32)CC1	.	.	.	.	-16%	.
Cc1cc(C)c(S(=O)(=O)/N=C2/C=C(SCC(=O)O)C(=O)c3ccccc32)cc1C	4%	-6%	-1%	-7%	21µM*	-79%
O=C(Nc1ccc(Cl)cc1)Nc1nnc(SCc2ccc(Cl)cc2)s1	-1%	-1%	-13%	-1%	4%	-14%
Cc1ccc(C(=O)O/N=C(\N)Cc2cccs2)c(Cl)c1	1.6µM*	.	2µM*	2.1µM*	1.2µM*	.
O=C(COc1cccc2cccnc12)N/N=C/c1ccc(O)cc1	-4%	5%	1%	-5%	17µM*	12%
COCc1nc2oc3ccc(C)cc3c(=O)c2cc1C(=O)OC	?	.	1.8µM*	?	11µM*	.
C=CCS/C(N)=N\N=C\c1c(O)ccc2ccccc12	0%	.	2.8µM*	?	4.8µM*	.
COc1ccc(OCCSc2n[nH]c(N)n2)cc1	-2%	-8%	2%	?	-7%	-33%
CCc1nc(Nc2ccc3c(c2)OCCO3)c2oc3ccccc3c2n1	-1%	9%	-4%	-13%	27µM*	-42%
O=C(NC1CCN(Cc2ccccc2)CC1)c1ccc(Cn2c(=O)c3ccccc3n(Cc3ccc(F)cc3)c2=O)cc1	.	.	.	.	1%	5%
CCOC(=O)c1[nH]c(C)c(C(=O)Nc2ccc(F)cc2)c1C	1%	-1%	-5%	21%	3%	6%
SMILES	NPC1 prom act	KinaseGlo FLuc	Rab9 prom act	ELG1 genotox	FLuc counter	SMN2 splice up
CC(=O)N1CCc2c(sc3c2c(=O)n(-c2ccccc2)c(=O)n3CC(=O)c2ccc(Cl)cc2)C1	.	.	.	.	-1%	8%
O=C(Nc1ccc(C(=O)N2CCN(c3ccc(F)cc3)CC2)cc1)c1nsc2ccccc12	.	.	.	.	7.6µM*	.
COc1cc(/C=C/C(=O)c2cccs2)cc(OC)c1OC	.	-4%	.	.	.	.
COc1cc(C)cc2c(-c3c(O)cc(O)c4c3C[C@H](C)N[C@@H]4C)cc(-c3cc(-c4c(O)cc(O)c5c4C[C@H](C)N[C@@H]5C)c4cc(C)cc(OC)c4c3O)c(O)c12	.	-4%[7.66 µM]	.	.	.	-1%[9.22 µM]
Cc1ccc(-c2csc(NC(=O)CSc3nc(C)cs3)n2)cc1	?	0%	22%	0%	?	14µM*
COc1ccc(NC(=O)c2ccc3[nH]c(C)c(C)c3c2)cc1	20%	.	?	14%	13µM*	.

Screening data deposited in PubChem BioAssay by National Center for Advancing Translational Sciences (NCATS).
